Rce1 inh: blocks yeast Ras-converting enzyme; Q03530; yeast membranes, quenched prenylated peptide cleavage fluorescence; calls only; 290,000 compounds, 0.27% hits; AID 2563;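 active = fall in fluorescence gain of 50% or more versus controls, with final raw signal at or below 3038400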;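 note: plate controls were neutral control wells for no effect and wells lacking membranes for full effect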
Target sequence (Q03530 whole entry, looked up): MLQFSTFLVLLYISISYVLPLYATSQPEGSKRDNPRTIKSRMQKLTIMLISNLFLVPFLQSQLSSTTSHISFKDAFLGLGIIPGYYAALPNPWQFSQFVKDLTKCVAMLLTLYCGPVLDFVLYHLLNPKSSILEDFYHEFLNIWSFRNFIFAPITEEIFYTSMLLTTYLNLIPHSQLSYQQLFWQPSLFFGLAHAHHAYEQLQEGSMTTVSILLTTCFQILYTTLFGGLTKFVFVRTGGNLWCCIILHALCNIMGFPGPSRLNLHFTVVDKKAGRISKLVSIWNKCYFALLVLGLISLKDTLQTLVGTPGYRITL
tim23-1 inh: growth inhibitors of tim23-1 mutant yeast; S. cerevisiae tim23-1 growth, BacTiter-Glo luminescence, 24 h; inhibition, % at 20 µM; 330,000 compounds, 1.3% hits; AID 463212;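 active = growth inhibition of the mutant yeast at or above 50%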;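 note: temperature-sensitive mutant grown at 25 °C; plate controls were DMSO-treated mutant yeast for no effect and medium wells lacking yeast for full effect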
TIM10 inh: inhibits growth of TIM10 yeast strain; S. cerevisiae TIM10 strain growth, BacTiter-Glo luminescence, 24 h; inhibition, % at 10 µM; 330,000 compounds, 1.4% hits;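 active = inhibition of 40% or more at the single tested concentration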;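 note: wild-type TIM10 isogenic control strain grown at permissive 25 °C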
PfHsp90 yeast 2: inhibits growth of yeast expressing Plasmodium falciparum Hsp90 | S. cerevisiae expressing PfHsp90, BacTiter-Glo ATP, 48 h; yeast lacking PDR1 and PDR3 efflux regulators | inhibition, % at 9.4 µM | 310,000 compounds, 0.32% hits | AID 504621;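 active = every replicate shows inhibition above about 80%, whatever the replicate mean, limit read from the data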;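 note: 0% = DMSO neutral controls and 100% = 20 µM radicicol positive controls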
tim10-1 inh: inhibits growth of tim10-1 mutant yeast | S. cerevisiae tim10-1 ts strain growth, BacTiter-Glo, 24 h | inhibition, % at 20 µM | 330,000 compounds, 2.2% hits;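 active = inhibition of at least 40%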;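 note: mutant grown at 25 °C; 0% = DMSO wells with yeast and 100% = wells holding no yeast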
tim23-1 conf: confirmation of tim23-1 mutant yeast growth inhibitors. shares compounds with tim23-1 inh. S. cerevisiae tim23-1 growth, BacTiter-Glo luminescence, 24 h. inhibition, % at 20 µM. 4,400 compounds, 83% hits. AID 463218;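 active = inhibition above about 39% in either of two replicate wells at 20 µM, limit read from the data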;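 note: temperature-sensitive tim23-1 mutant grown at 25 °C; 0% = DMSO wells with yeast and 100% = medium wells without yeast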
* = called active by the depositor; i = inactive; · = not tested or not shown. In the library only some 3.7% were active in any assay of this set; here they are far more common.

SMILES | Rce1 inh | tim23-1 inh | TIM10 inh | PfHsp90 yeast 2 | tim10-1 inh | tim23-1 conf
Cc1ccc(OCc2cc(C(=O)NC(C)Cc3cccc(C)n3)no2)cn1 (stereo not given) | i | 14 | 1 | -13 | 17 | ·
COc1ccc(NC(=S)NC2CC3CCC2C3)c(OC)c1 (stereo not given) | i | 63* | 26 | -7 | 22 | 11
O=C(Nc1ccccc1Cl)C1C2CCC3C(CCC21)C3(Cl)Cl (stereo not given) | i | 9 | 2 | 2 | 17 | ·
COc1cccc(NCc2cc3c(C(C)(C)C)nn(-c4ccccc4)c3[nH]c2=O)c1 | i | 70* | 36 | 44 | 36 | 59*
CN(CC(=O)Nc1ccccc1C(F)(F)F)C(=O)c1cc2c(s1)CCCCC2 | i | 28 | -1 | · | 31 | ·
CCOc1ccc(NC(=O)/C=C/c2ccccc2)c([N+](=O)[O-])c1 | i | 7 | -7 | -4 | 11 | ·
CC(C)NC(=O)C(=O)Nc1cc2c3c(c1)C(C)C(=O)N3CCC2 (stereo not given) | i | -1 | 4 | 8 | -4 | ·
Cc1cc(C(=O)Nc2ccc(Cl)cc2)c(C)n1-c1ccccc1 | i | 56* | 36 | · | 39 | 54*
CC12CCC(=O)N1C(C(=O)OCC(=O)Nc1ccc(Cl)c(Cl)c1)CS2 (stereo not given) | i | 19 | 0 | 23 | 11 | ·
O=C(Nc1ccc(NC(=S)NC(=O)c2ccccc2F)cc1)c1cccs1 | i | 51* | 4 | 12 | 25 | 50*
CCC1=Nc2cc(C(=O)NCCN3CCOCC3)ccc2Sc2ccccc21 | i | 6 | 6 | 1 | 16 | ·
Cc1[nH]c(-c2ccc(F)cc2)cc1C(=O)N1CCN(c2cccc(Cl)c2)CC1 | i | 54* | 36 | -34 | 36 | -6
Oc1ccccc1C1NN=C(c2ccccc2)S1 (stereo not given) | i | 58* | 28 | 8 | 14 | 54*
O=C1/C(=C/c2cccnc2)CC/C1=C\c1cccnc1 | i | 14 | 1 | 4 | 11 | ·
CC1(c2ccccc2)CC(C)(C)N2C(=O)C(=O)c3cccc1c32 (stereo not given) | i | 61* | -4 | · | 38 | 56*
CC(=O)N1CCN(c2ccc(NC(=O)c3ccc([N+](=O)[O-])o3)cc2Cl)CC1 | i | 51* | 35 | -1 | 13 | 76*
N=C1SCC(=O)N1c1ncc(Cc2cccc(Cl)c2)s1 | i | · | · | -49 | · | ·
Cc1ccc2c(c1)C(=O)N1[C@H]3c4cc(Cl)ccc4OC[C@@H]3[C@H](c3ccccc3)[C@]1(C)C(=O)N2 | · | 37 | 6 | -79 | 21 | ·
COc1ccc(CC(=O)Nc2c3c(nn2-c2ccccc2C)CS(=O)C3)cc1 (stereo not given) | i | 97* | -12 | 25 | 14 | 4
COc1ccc(S(=O)(=O)N2CCc3ccccc3C2)cc1 | i | 53* | 29 | 1 | 19 | 45*
Cc1ccc2[nH]c3ccccc3c(=O)c2c1 | i | 59* | 10 | 36 | -24 | 50*
COc1ccccc1NS(=O)(=O)c1ccc(C(=O)N2CCN(c3ccccc3)CC2)cc1 | · | 29 | 13 | -17 | 24 | ·
COc1cc(N2C(=O)C=CC2=O)ccc1N1C(=O)C=CC1=O | · | · | · | 30 | · | ·
C#CCSc1nncn1C(=O)/C=C/c1ccccc1 | i | 52* | 12 | · | 35 | 77*
COc1cc2nc(N(CCN(C)C)C(=O)c3ccc4ccccc4c3)sc2cc1OC | i | 22 | 10 | -22 | 5 | ·
SMILES | Rce1 inh | tim23-1 inh | TIM10 inh | PfHsp90 yeast 2 | tim10-1 inh | tim23-1 conf
C/C(=N/NC(=O)c1ccc2nc[nH]c2c1)c1cccs1 | i | 9 | 1 | -13 | 3 | ·
CN1C(c2ccccc2)CC(=NO)CC1c1ccccc1 (stereo not given) | i | 4 | -19 | -20 | 7 | ·
O=C(Nc1cccc(Br)c1)C1CCCC1 | · | 64* | 33 | · | 8 | 62*
CCOC(=O)c1c(C=O)c(C)n(Cc2ccc(Cl)cc2)c1C | i | 63* | 34 | · | 30 | 58*
COC(=O)Cc1ccc(OC(=O)CCS(=O)(=O)c2ccc(C)cc2)cc1 | i | 26 | 24 | -24 | 18 | ·
C[C@@H]1CC=C[C@@H]2[C@H]1C(=O)N(Cc1ccccc1)[C@H]2c1ccccc1Br | · | 52* | 15 | -32 | 22 | 34
O=C(CCl)N(CCc1ccccc1)CCc1ccccc1 | i | 49 | -35 | -5 | -78 | ·
COC(=O)c1c(-c2ccc(S(C)(=O)=O)cc2)sc2ccc(OC)cc12 | · | 52* | 12 | · | 19 | 43*
Cc1ccnc(SCc2ccc(C(=O)O)cc2)n1 | · | 14 | 10 | 2 | -4 | ·
O=[N+]([O-])/C(C(Cl)=C(Cl)Cl)=C(\Nc1ccc(F)cc1)n1cncn1 | i | 75* | 35 | · | 38 | 20
Oc1ccccc1/C=N/NC(=S)NC1CC2C=CC1C2 (stereo not given) | i | 69* | 40 | -46 | 18 | 46*
CC(C)CC(=O)Nc1ccccc1N1CCN(C(=O)c2ccccc2)CC1 | i | 76* | 4 | -1 | 13 | 7
Cc1ccc(-c2csc3ncnc(NCCN4CCOCC4)c23)cc1 | i | -44 | 16 | -11 | 20 | ·
Cc1cc2ncn(/N=C/c3ccc([N+](=O)[O-])s3)c2cc1C | i | · | · | -53 | · | ·
CCOC(=O)c1nn(-c2ccccc2C)c(=O)c2c(N)scc12 | i | 5 | -6 | 1 | 18 | ·
CCCc1ccc(C(=O)NC(=O)c2ccccc2O)cc1 | i | 18 | 6 | -16 | -15 | ·
Cc1ccc(C(C)C)c2c1C(c1ccc3c(c1)OCO3)CC(=O)O2 (stereo not given) | · | 60* | 10 | -18 | 28 | 39*
COc1ccc(C2=NN3C(=O)c4c(ccc(OC)c4OC)C3C2)cc1 (stereo not given) | i | 41 | 37 | 10 | 13 | ·
CCOC(=O)[C@@H]1[C@H]2COc3cc(OC)ccc3[C@@H]2N2C(=O)N(c3ccc(C(F)(F)F)cc3)C(=O)[C@@]12C | i | 25 | 19 | -2 | 12 | ·
Cc1cccc(NC(=S)NNc2cccc(Cl)c2)c1 | i | 52* | 24 | -8 | 23 | 55*
COc1ccc(C(C[N+](=O)[O-])c2c(C)[nH]n(-c3ccccc3)c2=O)cc1 (stereo not given) | i | 76* | 10 | 117* | 21 | 67*
Cc1ccnc(NS(=O)(=O)c2cccc([N+](=O)[O-])c2)c1 | i | 3 | 2 | -9 | 9 | ·
COc1ccc2nc3oc(C(=O)N4CCN(c5cccc(C(F)(F)F)c5)CC4)cc3cc2c1 | i | 6 | 14 | -9 | 5 | ·
O=C(CN1CCc2cc3c(cc2C1)OCCCO3)Nc1cccc(Br)c1 | i | 60* | -1 | 2 | 39 | 74*
COc1ccc(S(=O)(=O)N2CCOCC2)cc1C(=O)N(C)Cc1ccco1 | · | -5 | 2 | 18 | -2 | ·
COc1ccc(NS(=O)(=O)c2ccc3c(c2)Cc2ccccc2-3)cn1 | i | 64* | 32 | -69 | 21 | 29
CCC1CCCCN1S(=O)(=O)c1ccc(NC(=O)c2ccncc2)cc1 (stereo not given) | i | 79* | 24 | 18 | 32 | 30

Screening results: PubChem, several laboratories
